# Rows were chosen to be rich in hits. Some 9.9% of all compounds tested hit in one or more screens of this group.
# MCF10A rereplic: induces DNA re-replication in MCF 10a normal breast cells; MCF 10A DNA re-replication, Hoechst nuclear intensity, 48 h; Potency, µM (series often up to 46.1 µM), actives largely listed as activators; 350,000 compounds, 2.9% hits; AID 624296; note: nearly all actives have a fitted effect of over 50% in size
# KB-3-1 tox: kills parental KB-3-1 adenocarcinoma cells. KB-3-1 viability, CellTiter-Glo ATP luminescence, 72 h. Potency, µM (doses to about 46.1 µM), usual class: cytotoxic. 400,000 compounds, 1.4% hits. AID 1347075; note: nearly all actives have a fitted effect of over 60% in size
#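 Cytotoxicity in the drug-sensitive parental line KB-3-1 was scored as loss of CellTiter-Glo luminescence following 72 h incubation with compound. Values come from curve fitting of normalized concentration-response data.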
# IL1B secr inh: inflammasome signaling inhibition, IL-1 beta readout; THP-1 LPS/ATP IL-1B secretion, AlphaLISA, 16 h; hits give low values; activity change, % at 57.5 µM; 360,000 compounds, 4.7% hits; in the data active = activity change below about -50%; inconclusive = mostly about -30% to -49%
#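 THP-1 cells pretreated 1 hr with compounds (up to 57.5 uM final), then stimulated with LPS (250 ng/mL final) plus ATP (1.25 mM final); secreted IL-1B measured by AlphaLISA after 16 hr, decreased signal indicating inhibition.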
# SW480 rereplic: inducers of DNA re-replication in SW480 colon cancer cells | SW480 DNA re-replication, Hoechst DNA content imaging, 48 h | Potency, µM (doses to about 46.1 µM), actives largely listed as activators | 340,000 compounds, 1.8% hits; note: nearly all actives have a fitted effect of over 55% in size
#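 Per well, 250 cells were exposed to pinned compound for 48 hr. Nuclear DNA was visualised with Hoechst (40 min, 37 C) and total object intensity recorded by fluorescence scanning.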
# KB-V1 MDR tox: kills drug-selected multidrug resistant KB-V1 cells. Potency, µM (top dose mostly 46.1 µM), most hits filed as cytotoxic. KB-V1 MDR cells viability, CellTiter-Glo, 72 h. 400,000 compounds, 3.4% hits; note: nearly all actives have a fitted effect of over 60% in size
#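 qHTS viability screen in drug-selected KB-V1 MDR cells: 72 h compound treatment at 37 degrees C, ATP luminescence end point.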
# A number is an active result; – = inactive; ? = inconclusive; · = no result given; [ ] = remark or other dose. Unless noted, calls come from the whole dose curve; as a rule, active = well fitted curve in the direction sought with a large enough effect; inconclusive = small, poorly fitted or top-dose-only effect, or another doubt; inactive = no such curve, though single readings can be large; an effect the other way counts as inactive or inconclusive.
SMILES,MCF10A rereplic,KB-3-1 tox,IL1B secr inh,SW480 rereplic,KB-V1 MDR tox
O=C(OCc1ccc(F)cc1)c1ccc2c(c1)-c1ccccc1C2=O,?,–,–,–,–
Cc1ccc(C(=O)N/C(=C\c2ccco2)C(=O)NCc2cccnc2)cc1,–,–,–,–,–
CCCOc1cccc(C2C(C(=O)c3cc4ccccc4o3)=C(O)C(=O)N2c2cc(C)on2)c1 (stereo not drawn),5.8µM,?,–,–,–
CN(C)c1nc(C#N)nc(N2CCOCC2)n1,–,–,–,–,–
CSc1ccc(CCNC(=O)C2CCCN(c3ncnc4c3nc3n4CCCCC3)C2)cc1 (stereo not drawn),–,?,-69,?,–
C=CCn1c2ccccc2c2nnc(SCCN3CCCCC3)nc21,–,?,–,–,–
C[C@H](CO)N1C[C@H](C)[C@@H](CN(C)S(=O)(=O)c2ccc(F)cc2)Oc2c(NC(=O)Nc3ccc(C(F)(F)F)cc3)cccc2C1=O,?,?,-50.7,–[9.22 µM],–
CNC(=O)C[C@H]1C(=O)N(c2ccc(OC)cc2)C[C@@H]1C,·,–,–,·,–
CN(C)c1oc(/C=C/c2cccs2)nc1S(=O)(=O)c1ccccc1,18µM,–,–,23µM,–
COc1cccc(CNC(=O)c2cccc(-n3c(C)nc4cccnc43)c2C)c1,·,?,·,·,–
CCOC(=O)C1CCN(C(=O)C2c3ccccc3C(=O)N(C)C2c2ccc(OC)cc2)CC1 (stereo not drawn),–,–,–,–,–
COc1cccc(CNc2ccccc2O)c1OCc1ccccc1F,?,–,-92,21µM,–
Cc1cccc2c1-c1sc(C(=O)NCCCN3CCN(c4ccccc4F)CC3)cc1CO2,·,–,·,·,–
O=C(OCCN1C(=O)c2cccc3c(N4CCOCC4)ccc(c23)C1=O)c1cccc(Cl)c1,–,13µM,–,?,?
CC(C)C[C@H](NC(=O)c1nc[nH]c1C(=O)NC(c1ccccc1)c1ccccc1)C(=O)OCc1ccccc1,–,?,–,–,?
CCC(=O)Nc1cc(-c2cccc(C)c2)nn1-c1ccccc1,·,–,·,·,–
CCOc1ccc(NC(=O)C[n+]2ccc(N(C)C)cc2)cc1,–,10.3µM,–,–,–
Clc1cccc(-c2nc(-c3ccc(-c4nn[nH]n4)cc3)no2)c1,–,–,·,–,–
O=C1NC[C@H](CCCCN2CCN(Cc3ccccc3)C(=O)C2=O)N(CC2CCCCC2)C1=O,·,–,–,·,–
O=C(C1=C[C@H](c2csc3ccccc23)C[C@H](OCc2ccc(CO)cc2)O1)N1CCN(Cc2ccccc2)CC1,?,?,?,–,–
O=C(COc1ccc(F)cc1)c1ccc2c(c1)CCCC2,10µM,–,–,–,–
Cc1nc(N2CCN(C(=O)c3ccco3)CC2)c2oc3ccccc3c2n1,?,11.6µM,?,8.2µM,?
CCc1ccc(N2C(=O)CN(Cc3cc(OC)c(OC)c(OC)c3)C2=S)cc1,–,–,–,–,7.3µM
COc1cccc(Nc2nc(C(C)N)cs2)n1 (stereo not drawn),·,–,–,·,–
CC(C)COCc1ccc(O)c2ncccc12,–,?,–,?,?
SMILES,MCF10A rereplic,KB-3-1 tox,IL1B secr inh,SW480 rereplic,KB-V1 MDR tox
COc1ccc(C)cc1NS(=O)(=O)c1ccc(-c2cnc(C3CC3)o2)cc1,?,0.21µM,–,0.13µM,?
O=C1C=C(c2ccc3ncccc3c2)C[C@@H](c2ccc(Cl)cc2)C1,23µM,?,–,–,?
CC(=O)N1N=C(c2cccc(NS(=O)(=O)c3ccc(C)cc3)c2)CC1c1ccco1 (stereo not drawn),?,?,–,16µM,–
Cc1cc(SCC(=O)Nc2ncc(Cl)cc2Cl)nc2ccccc12,–,–,–,?,6.5µM
CC1(C)Cc2ccccc2C(COc2ccccc2)=N1,?,–,-72.5,–,–
O=C1CC(NS(=O)(=O)c2ccc(F)cc2)CN1c1ccc2c(c1)OCCO2 (stereo not drawn),–,–,–,–,–
O=C(CCC1CCCC1)Nc1cc(Cl)ccc1N1CCOCC1,–,–,-56.5,?,–
Cc1n[nH]c(C)c1N1C(=O)c2cccc3c(N4CCCCCC4)ccc(c23)C1=O,?,–,–,–,20.6µM
COCC(=O)O[C@]1(CCN(C)CCCc2nc3ccccc3[nH]2)CCc2cc(F)ccc2[C@@H]1C(C)C,–,?,–,?,14.6µM

# Compound activity: PubChem, National Center for Advancing Translational Sciences (NCATS)
